TEAD-YAP block: TEAD-YAP interaction inhibition; HEK-TIYL cells, TEAD-Gal4/YAP UAS-luciferase luminescence; inhibition, % at 9.12 µM; 640,000 tested, 1.4% active; in the data active = inhibition above about 32%
GPR151 ag: activates the human receptor GPR151. Q8TDV0. PathHunter beta-arrestin GPR151 cells, luminescence. activation, % at 11.2 µM. 650,000 tested, 1% active; in the data active = activation above about 4.9%
MITF primary: human MITF inhibition, primary screen | AlphaScreen MITF homodimerization, bead proximity signal | 650,000 tested, 0.91% active | inhibition, % at 2.6 µM; in the data active = inhibition above about 50%
FBW7 act: human FBW7 E3 ligase activation, primary screen | 650,000 tested, 0.13% active | AID 1259310 | AlphaScreen FBW7–phospho-cyclin E peptide binding, activator screen | normalized activity (activation), % at 26.1 µM; in the data active = normalized activity above about 1.9%;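 note: purified mutant Fbw7 with reduced substrate affinity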
A number is an active result; – = inactive; · = not tested or not shown. The list is not random: actives were taken first. Their share in the collection is about 3.5%.

SMILES	TEAD-YAP block	GPR151 ag	MITF primary	FBW7 act
O=C(CN1CCCC1)Nc1ccccc1	–	–	–	–
O=C1CC(c2cccc([N+](=O)[O-])c2)c2c(ccc3ccccc23)N1 (stereo not given)	61	–	–	–
COc1ccc(C2(CNC(=O)Cc3cn(C)c4ccccc34)CCCC2)cc1	–	–	–	–
COc1ccc(OC)c(-c2cc(Cl)c3c(c2)CC(CNC(=O)Cn2ccc(C)n2)O3)c1 (stereo not given)	–	–	–	–
CCc1ccc(OCC(=O)Nc2nccs2)c(Br)c1	95	–	–	–
CCCCCC(=O)Oc1ccc(-c2cnc3ccccc3n2)cc1	–	–	–	–
COc1cc(Nc2nc(NCCCN3CCCC3=O)c3ncn(-c4ccccc4)c3n2)cc(OC)c1OC	49	–	–	–
c1cnc(Nc2nc(Nc3ccc4c(c3)OCO4)c3ncn(-c4ccsc4)c3n2)cn1	–	–	–	–
Cc1ncc(CO)c2cc(-c3nnc(Nc4cccc5ccccc45)s3)c(=O)oc12	–	–	–	–
COc1cc(NC(=O)c2cccc(N3CCN(Cc4ccc5c(c4)OCO5)CC3)n2)cc(OC)c1OC	36.6	–	–	–
Cc1[nH]n(-c2ccccc2)c(=O)c1C=Nc1ccc(N=Cc2c(C)[nH]n(-c3ccccc3)c2=O)c([N+](=O)[O-])c1	–	–	–	–
COc1ccc(CN2Cc3cc(C)ccc3OC(C)C2)cc1O (stereo not given)	54.5	–	–	–
Brc1cccc(CN2CCC(N3CCCCC3)CC2)c1	–	–	–	–
COc1ccccc1N1CCN(C(c2ccc(C)cc2)c2nnnn2CC2CCCO2)CC1 (stereo not given)	–	–	–	–
CC(=O)N1CCN(CC(=O)Nc2ccc3c(c2)OC(F)(F)O3)CC1	–	–	–	–
CCOc1ccc(Nc2nc(-c3sc(NC(=O)CC)nc3C)cs2)cc1	48	–	–	–
CCc1ccccc1NC(=O)c1ccc(F)c(S(=O)(=O)N2CCN(c3cccc(C)c3)C(C)C2)c1 (stereo not given)	34.9	–	–	–
COc1cc(Br)c(Nc2nc(-c3sc(NC(=O)c4ccccc4)nc3C)cs2)c(Br)c1	42	–	–	–
CC[n+]1c(/C=C2\C=Cc3cc(C)ccc3N2C)sc(C)c1C	61	–	–	–
COc1cc(C=C2C(=O)OC3(CCCC3)OC2=O)cc(Br)c1O	–	–	–	–
CCOC(=O)CCNC(=O)Nc1cc2nc(C)n(Cc3ccc(OC)cc3)c2nc1C	–	–	–	–
Cc1ncn(-c2ccc(Nc3ncc4cccc(-c5cccc6c5ccn6C)c4n3)cc2)n1	–	–	–	–
COc1cc(C2C(C#N)=C(N)N(c3ccc(Br)cc3)C3=C2C(=O)CC(C)(C)C3)cc(OC)c1OC (stereo not given)	41.1	–	–	–
CCSCCOC(=O)C1=C(C)NC2=C(C(=O)CCC2)C1c1ccc(SC)cc1 (stereo not given)	–	–	–	–
CCOC(=O)c1[nH]c2c(c1C)C(=O)CC(c1cccs1)C2 (stereo not given)	52	–	–	–
SMILES	TEAD-YAP block	GPR151 ag	MITF primary	FBW7 act
N#Cc1c2c(c(Cl)n3c1nc1ccccc13)CCC2	–	–	–	1.9
CCCCCc1c2c(C)c(C(=O)OCC)nc-2cc2n1CC(C)=C2C	41	–	–	–
COc1cccc2cc(C(=O)NCc3ccco3)c(=Nc3ccc(C(=O)O)cc3)oc12	46.2	–	–	–
Oc1ccccc1NC(c1cccnc1)c1ccc2cccnc2c1O (stereo not given)	–	–	98	–
COc1ccc(CC(=O)NCc2ccc(Cl)cc2)cc1	40	–	–	–
CC(=O)Nc1ccc(Nc2nc(-c3ccc(C(=O)NC4CC4)cc3)nc3c2ncn3-c2ccccc2)cc1	48	–	–	–
Cc1ccc(-c2cnc(N3CCC4(CC3)OCCO4)nc2)cc1	–	–	–	–
c1coc(-c2nnc(SCc3nc4ccccc4[nH]3)o2)c1	44	–	–	–
COc1ccc(-c2cnnc(NCCCn3ccnc3)n2)cc1	32	–	–	–
Cc1ccc(NC(=O)Cn2nnc(C(=O)NCc3ccccc3)c2N)c(C)c1	–	–	–	–
CCCn1c(=O)c2ccccc2n2c(SCC(N)=O)nnc12	–	–	–	–
CCc1ccc(C2=CC(c3cc(OC)c(OC)c(OC)c3)n3nnnc3N2)cc1 (stereo not given)	56	–	–	–
O=C(Cn1nnc(-c2ccccc2)n1)N/N=C/c1cc(Cl)ccc1O	–	–	57	–
Cc1ccc(C(=O)N[C@H]2C[C@H]3C(=O)N[C@H](C)C(=O)N3C2)cc1F	–	–	–	–
Oc1ccc(-c2csc3nc(-c4ccccc4)nn23)c(O)c1	34	–	–	–
Cc1ccc(C2=Nn3c(nnc3-c3ccccc3C)SC2)cc1	60	–	–	–
CCCCC[C@H](O)/C=C/[C@H]1[C@H](O)CC(=O)[C@H]1C/C=C\CCCC(=O)O	·	–	–	·
CCOc1ccc(C(=O)n2nc(N)c3cc4cc(OC)ccc4nc32)cc1OCC	52	–	–	–

Bioassay records (PubChem)
